Pemphigus Ab inh: inhibitors of pemphigus antibody binding to DSG3, primary screen, biochemical, bead-based, flow cytometry, scFv-GFP; hit rate 0.48% among 310,000; DSG3-coupled beads, scFv-anti-DSG3-GFP binding; stronger effect = lower value; binding (percent of control), % at 10 µM;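 active = binding more than 3 SD below its plate's average and above zero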
ADAM17 inh: ADAM17 inhibitors, primary screen, biochemical, QFRET; recombinant ADAM17, EDANS/DABCYL FRET peptide cleavage; AID 720648, 2013; hit rate 0.83% among 370,000; inhibition, % at 6.95 µM;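 active = inhibition above the mean of compounds lying between control limits plus 3 SD, set per campaign, cut at about 8.5% in these data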;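 note: 0% = DMSO-only wells as the low control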
proKLK7 act: proKLK7 zymogen activators, primary screen, biochemical, fluorescence intensity | Kallikrein-7 (Homo sapiens), P49862 | purified proKLK7, EDANS-DABCYL substrate fluorescence; 100% is mature enzyme control, 0% vehicle | activation, % at 7 µM | hit rate 0.9% among 370,000;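 active = activation above the mean of all tested compounds plus 3 SD, computed per campaign excluding outliers beyond control limits, cut at about 13% in these data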
Target sequence (P49862 whole entry, looked up): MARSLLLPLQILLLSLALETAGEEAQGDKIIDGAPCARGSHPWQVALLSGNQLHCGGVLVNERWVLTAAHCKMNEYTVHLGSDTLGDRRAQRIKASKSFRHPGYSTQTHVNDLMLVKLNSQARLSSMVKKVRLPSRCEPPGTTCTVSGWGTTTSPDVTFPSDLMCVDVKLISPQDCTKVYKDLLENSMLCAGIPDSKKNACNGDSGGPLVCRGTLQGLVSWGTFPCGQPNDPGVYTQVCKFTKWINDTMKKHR
MPTP inh: mitochondrial permeability transition pore inhibitors, primary screen, biochemical, isolated mouse mitochondria, absorbance | Ca2+ swelling absorbance, 30 min | inhibition, % at 10 µM | AID 602449, 2012 | hit rate 1.4% among 360,000;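 active = inhibition of 50% or more, scaled per plate between neutral and stimulator controls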;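 note: 0% = DMSO wells given calcium and 100% = 1 mM EGTA wells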
ADAM10 inh: human ADAM10 inhibitors, primary screen, biochemical, QFRET, HTS; Disintegrin and metalloproteinase domain-containing protein 10 (Homo sapiens), O14672; inhibition, % at 7 µM; hit rate 0.62% among 370,000; recombinant ADAM10, EDANS/DABCYL FRET peptide cleavage, 3 h; AID 720582, 2013;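 active = inhibition above a per-campaign cutoff equal to the mean of compounds falling between control-based bounds plus 3 SD, cut at about 20% in these data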;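 note: 0% = DMSO wells while the 100% control is not disclosed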
rCAG binder: binders of r(CAG) RNA repeats, primary screen, biochemical, fluorescence; r(CAG) RNA repeat, TO-PRO-1 dye displacement fluorescence; hit rate 1.3% among 370,000; AID 651821, 2012; inhibition, % at 3 µM;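 active = inhibition above the plate cutoff, the mean of all test compounds on that plate plus 3 SD, cut at about 35% in these data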;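 note: 0% = DMSO alone and 100% = 100 µM mitoxantrone as full dye displacement; higher means more dye released from RNA so lower well fluorescence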
rCAG bind conf: small molecules binding CAG repeat RNA – biochemical, fluorescence, confirmation; r(CAG) RNA repeat, TO-PRO-1 dye displacement fluorescence; inhibition, % at 3 µM; AID 652065, 2013; hit rate 70% among 4,300; shares compounds with rCAG binder;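 active = inhibition above a per-plate cutoff, the mean inhibition of sample wells plus 3 SD, cut at about 35% in these data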;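 note: loss of TO-PRO-1 fluorescence as compound displaces dye from 1x1 AA loop RNA; 0% = DMSO only wells and 100% = 100 µM mitoxantrone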
DNA CAG counter: displacement of TO-PRO-1 from CAG DNA duplex, counter-screen for rCAG RNA repeat binder project, biochemical, fluorescence, TO-PRO-1 dye, d(CAG) DNA oligo; shares compounds with rCAG binder; d(CAG) DNA oligo TO-PRO-1 dye displacement; inhibition, % at 3 µM; hit rate 94% among 4,300;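 active = inhibition above its plate's cutoff, the mean test-well inhibition plus 3 SD, cut at about 4.8% in these data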;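 note: 0% = DNA dye mix with DMSO and 100% = 100 µM mitoxantrone; hits displace the dye from DNA and so lower well fluorescence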
An asterisk follows results filed as active. Hits are enriched below; roughly 4.7% of the tested compounds scored in any of these assays.

What do the screens show for `C/C(=N\Nc1nc2ccccc2s1)c1ccc(Br)s1`?
Pemphigus Ab inh: 98; ADAM17 inh: 8; proKLK7 act: -2; MPTP inh: 11; ADAM10 inh: 10; rCAG binder: 35*; rCAG bind conf: 17; DNA CAG counter: 8.7*

What do the screens show for `Cc1cc(SCC(=O)c2ccc(O)c(O)c2)nc2ccccc12`?
Pemphigus Ab inh: 112; ADAM17 inh: 5; proKLK7 act: 0; MPTP inh: 6; ADAM10 inh: 16; rCAG binder: 35*; rCAG bind conf: 54*; DNA CAG counter: 23*

What do the screens show for `COc1cccc(NC(=O)Nc2cccc(C(=O)O)c2)c1`?
Pemphigus Ab inh: 119; ADAM17 inh: 0; proKLK7 act: 0; MPTP inh: -2; ADAM10 inh: 0; rCAG binder: 2

How did CCc1nnc(NS(=O)(=O)c2ccc(NCc3cc(Cl)ccc3O)cc2)s1 do in these assays?
Pemphigus Ab inh: 102; ADAM17 inh: -6; proKLK7 act: -1; MPTP inh: 0; ADAM10 inh: 7; rCAG binder: 65*; rCAG bind conf: 46*; DNA CAG counter: 14*

How did O=C(CSc1nc(O)cc(=O)[nH]1)N1c2ccccc2Sc2ccccc21 do in these assays?
Pemphigus Ab inh: 97; ADAM17 inh: 1; proKLK7 act: 0; MPTP inh: 1; ADAM10 inh: 5; rCAG binder: 24

Results for O=C1C=C(c2ccc3c(c2)OCO3)C[C@@H](c2ccc(Cl)cc2)C1 ?
Pemphigus Ab inh: 101; ADAM17 inh: -6; proKLK7 act: 0; MPTP inh: -1; ADAM10 inh: 8; rCAG binder: 6

How did CC1Cc2nc(SCC(=O)NCc3ccccc3)n(Cc3ccccc3)c(=O)c2S1 (centres undefined) do in these assays?
Pemphigus Ab inh: 116; ADAM17 inh: 2; proKLK7 act: 0; MPTP inh: -2; ADAM10 inh: 1; rCAG binder: 2

How did Cc1ccc(-n2c(SCC(=O)Nc3ccc4c5c(cccc35)CC4)nc(O)c(C)c2=O)cc1 do in these assays?
Pemphigus Ab inh: 111; ADAM17 inh: -9; proKLK7 act: 0; MPTP inh: 0; ADAM10 inh: -14; rCAG binder: 51*; rCAG bind conf: 34; DNA CAG counter: 11*

How did O=C(NNC(=O)C1CC1)c1cc(Br)c(Br)s1 do in these assays?
Pemphigus Ab inh: 102; ADAM17 inh: 4; proKLK7 act: 0; MPTP inh: 45; ADAM10 inh: 9; rCAG binder: 36*; rCAG bind conf: 37*; DNA CAG counter: 13*

How did O=C(NCc1ccncc1)c1csc([C@@H]2O[C@H](CO)[C@@H](O)[C@H]2O)n1 do in these assays?
ADAM17 inh: 0; proKLK7 act: -1; MPTP inh: -2; ADAM10 inh: -5; rCAG binder: 3

How did O=S(=O)(c1ccccc1)N1CCCc2nc(-c3ccc(F)cc3)ccc21 do in these assays?
ADAM17 inh: 4; proKLK7 act: 0; ADAM10 inh: 7; rCAG binder: 4

How did CCOC(=O)N1CCN(C(=O)C[C@H]2C[C@@]3(C(=O)OC)C(=C[C@H](C(C)C)O[C@@H]3C3CC3)N(Cc3ccccc3)C2=O)CC1 do in these assays?
ADAM17 inh: 3; proKLK7 act: 0; ADAM10 inh: 0; rCAG binder: 1

Results for CC(C)C(C)NC(=O)COc1ccc(-c2ccccc2)cc1 (centres undefined) ?
Pemphigus Ab inh: 102; ADAM17 inh: 0; proKLK7 act: 0; MPTP inh: 4; ADAM10 inh: -4; rCAG binder: -7

How did CC1(C(=O)NS(=O)(=O)c2ccccc2Cl)CCN1C(=O)C1(c2ccc(Cl)cc2)CC1 (centres undefined) do in these assays?
ADAM17 inh: 0; proKLK7 act: 0; MPTP inh: 0; ADAM10 inh: 1; rCAG binder: 36*; rCAG bind conf: 28; DNA CAG counter: 5.1*

How did O=C(O)c1[nH]c2ccc(Br)cc2c1CCN1C(=O)c2cccc([N+](=O)[O-])c2C1=O do in these assays?
Pemphigus Ab inh: 99; ADAM17 inh: -6; proKLK7 act: 0; MPTP inh: 3; ADAM10 inh: -3; rCAG binder: 64*; rCAG bind conf: 42*; DNA CAG counter: 13*

Results for COc1cc([N+](=O)[O-])cc(/C=N/NC(=O)C(O)(c2ccccc2)c2ccccc2)c1O ?
Pemphigus Ab inh: 95; ADAM17 inh: 2; proKLK7 act: 0; MPTP inh: 3; ADAM10 inh: 17; rCAG binder: 38*; rCAG bind conf: 34; DNA CAG counter: 13*

What do the screens show for `COc1ccc(OC)c(/C=C2\SC(=S)N(NS(=O)(=O)c3ccccc3)C2=O)c1`?
Pemphigus Ab inh: 101; ADAM17 inh: 2; proKLK7 act: 0; MPTP inh: 2; ADAM10 inh: 18; rCAG binder: 87*; rCAG bind conf: 67*; DNA CAG counter: 30*

What do the screens show for `Cc1nn(-c2ccc(F)cc2)c(Cl)c1/C=C(\CC(=O)O)c1nc2ccccc2s1`?
Pemphigus Ab inh: 97; ADAM17 inh: -5; proKLK7 act: 0; MPTP inh: -2; ADAM10 inh: -1; rCAG binder: 38*; rCAG bind conf: 45*; DNA CAG counter: 11*

What do the screens show for `O=C1N=c2ccccc2=C1c1sc(Nc2ccc(O)cc2)nc1O`?
Pemphigus Ab inh: -15*; ADAM17 inh: -1; proKLK7 act: 1; MPTP inh: 1; ADAM10 inh: 0; rCAG binder: 41*; rCAG bind conf: 26; DNA CAG counter: 18*

How did COC(=O)[C@]12C[C@H](CC(=O)NCCC(C)C)C(=O)N(Cc3ccccc3)C1=C[C@H](C(C)(C)C)O[C@@H]2C do in these assays?
ADAM17 inh: 0; proKLK7 act: 0; ADAM10 inh: 9; rCAG binder: 0

What do the screens show for `CCCOc1ccc(-c2nc(SCc3ccccc3)[nH]c(=O)c2C#N)cc1OC`?
Pemphigus Ab inh: 106; ADAM17 inh: 4; proKLK7 act: 0; MPTP inh: 2; ADAM10 inh: 0; rCAG binder: 23

How did CCOC(=O)CCCNC(=O)OC1CCC12CCC(c1ccccc1)CC2 (centres undefined) do in these assays?
ADAM17 inh: 2; proKLK7 act: 0; ADAM10 inh: 3; rCAG binder: 1
